Assay outcomes as filed in PubChem.
Only some compounds are listed: those with a hit (about 12% of all), similar ones and a draw of the others.
Pf growth 96h: Primary qHTS for delayed death inhibitors of the malarial parasite plastid, 96 hour incubation | P. falciparum luciferase reporter growth, 96 h | Potency, µM (titrated, usually from 28.7 µM), usual class: inhibitors | hit rate 6.9% among 320,000
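Cell-based qHTS: luciferase-tagged P. falciparum in erythrocytes (2% hematocrit, 0.05% parasitemia final) incubated with compounds for 96 hours, 37 C, 5% CO2; luciferase detection reagent then added and luminescence measured.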
AmpC detergent: qHTS Inhibitors of AmpC Beta-Lactamase (assay with detergent). AmpC hydrolysis of nitrocefin, absorbance 480 nm, 0.01% Triton. Potency, µM (series often up to 114 µM), hits mostly inhibitors. hit rate 0.041% among 370,000. AID 485294, 2010; further: nearly all actives have a fitted effect of over 25% in size
Target sequence (P00811 whole entry, looked up): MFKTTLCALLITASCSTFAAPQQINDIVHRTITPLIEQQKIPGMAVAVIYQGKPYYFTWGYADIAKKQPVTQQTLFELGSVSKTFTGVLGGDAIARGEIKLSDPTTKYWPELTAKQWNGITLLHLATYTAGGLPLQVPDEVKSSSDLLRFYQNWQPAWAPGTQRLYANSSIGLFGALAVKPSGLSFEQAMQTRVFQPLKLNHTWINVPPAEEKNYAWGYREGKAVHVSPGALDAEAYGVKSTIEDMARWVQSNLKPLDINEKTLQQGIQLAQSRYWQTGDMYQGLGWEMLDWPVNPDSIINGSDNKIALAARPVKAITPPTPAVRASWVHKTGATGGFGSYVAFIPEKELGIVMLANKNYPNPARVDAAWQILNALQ
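20 mM phosphate pH 7.0 + 0.01% (detergent screen) or 0.0001% Triton X-100; 5.3 nM AmpC reagent; cpd preinc 15 min RT; nitrocefin (800 uM stock) to start; A480 q20 s × 4 min; Activity was normalised to no-enzyme and no-compound control wells.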
SARS PLP yeast: qHTS of Yeast-based Assay for SARS-CoV PLP; Potency, µM (doses to about 32.9 µM), most hits filed as activators; hit rate 0.19% among 330,000; AID 485353, 2010; S. cerevisiae expressing SARS-CoV PLpro, growth rescue; calls by dose curve; further: nearly all actives have a fitted effect of over 55% in size
Sm TGR block: qHTS Assay for the Inhibitors of Schistosoma Mansoni Peroxiredoxins; Potency, µM (titrated, usually from 114 µM), hits mostly inhibitors; purified TGR, DTNB reduction, TNB absorbance 405 nm; hit rate 3% among 360,000; Schistosoma mansoni thioredoxin glutathione reductase (TGR), Q962Y6; AID 485364, 2010; further: nearly all actives have a fitted effect of over 60% in size
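Kinetic colorimetric format: TGR-catalysed, NADPH-driven DTNB reduction monitored via TNB absorbance. Enzyme dispensed at 20 nM; compound exposure 15 min at room temperature before reaction start.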
Pf growth 48h: Primary qHTS for delayed death inhibitors of the malarial parasite plastid, 48 hour incubation | P. falciparum luciferase growth in erythrocytes, 48 h | Potency, µM (doses to about 28.7 µM), usual class: inhibitors | hit rate 5.9% among 310,000 | AID 504832, 2011
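Firefly luciferase activity from engineered P. falciparum reports growth; inhibitors lower the luminescent signal. Cultures contained 2% hematocrit erythrocytes at 0.1% final parasitemia.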
AmpC inh no detg: qHTS Inhibitors of AmpC Beta-Lactamase (assay without detergent); AmpC nitrocefin hydrolysis, absorbance 480 nm, 0.0001% Triton; P00811; Potency, µM (highest dose often 57.1 µM), actives largely listed as inhibitors; hit rate 0.52% among 330,000; further: nearly all actives have a fitted effect of over 20% in size
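AmpC (5.3 nM in the dispensed reagent) in 20 mM phosphate pH 7.0 with 0.01% (detergent screen) or 0.0001% Triton X-100 was preincubated with compounds for 15 min at room temperature. Nitrocefin was then added from an 800 uM solution, and hydrolysis was followed at 480 nm.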
Of the large screens only hits and unclear results are named; the others gave an inactive call; ! = not active in a repeat. Unless noted, the call rests on the fitted dose curve; in most records, active means well fitted curve in the direction sought with a large enough effect; inconclusive means small, poorly fitted or top-dose-only effect, or another doubt; inactive means no such curve, though single readings can be large; an effect the other way counts as inactive or inconclusive.

O=S(=O)(c1ccccc1)c1nc(-c2cccc(Cl)c2)oc1N1CCOCC1	Pf growth 96h inconclusive, Sm TGR block 31.6µM!
CN(C)CCSc1nc(O)c(-c2ccccc2)c(=O)n1-c1ccccc1	none
Cc1ccc(C2Nc3ccc4ccccc4c3C3=C2C(=O)CC(C)(C)C3)o1 (centres undefined)	Pf growth 96h inconclusive, Pf growth 48h 15µM
Cc1ccc(C(NC(=O)c2cccc(S(=O)(=O)N3CCN(C)CC3)c2)c2ccccc2)cc1 (centres undefined)	Pf growth 96h inconclusive, Pf growth 48h 15µM
CC(C)Nc1nc(Cl)nc(NNC(=O)C(C)Oc2ccccc2)n1 (centres undefined)	Pf growth 96h 1.65µM
Cc1ccc(Cn2c(CN3CCN(C(=O)c4ccco4)CC3)nc3c2c(=O)n(C)c(=O)n3C)cc1	Pf growth 96h inconclusive, Pf growth 48h 2.1µM
CCC1=NN2C(=N)/C(=C\c3ccc(SCc4ccco4)o3)C(=O)N=C2S1	Pf growth 96h inconclusive, AmpC detergent inconclusive, Sm TGR block 50µM (no result: Pf growth 48h)
Cc1oc(-c2cccc(Cl)c2)nc1CS(=O)(=O)CC(=O)NC1CCCC1	Pf growth 96h inconclusive, Sm TGR block 45µM
COc1cc(OC)cc(-c2c(-c3ccc(F)cc3)c3cc(-c4ccc5[nH]ccc5c4)ccc3n2C)c1	Pf growth 96h 1.7µM, Pf growth 48h 5.2µM
Cc1cc(C(=O)N2CCc3c([nH]c4ccccc34)C2c2c(F)cccc2Cl)no1 (centres undefined)	Pf growth 48h 5.9µM
O=c1cccc2n1CC1CC2CN(S(=O)(=O)c2cc(Cl)ccc2Cl)C1 (centres undefined)	Pf growth 48h inconclusive
Cc1ccsc1CNc1ncnc2ccc(-c3c(C)noc3C)cc12	none (no result: Pf growth 96h, AmpC detergent, Sm TGR block, Pf growth 48h)
CCOc1cc(C(=O)Nc2ccc(S(=O)(=O)Nc3cc(C)on3)cc2)cc(OCC)c1OCC	Pf growth 96h 10.4µM, AmpC detergent inconclusive, Pf growth 48h inconclusive
O=c1c(-c2ccc(Cl)cc2)c[nH]n1-c1ccccc1	Pf growth 96h 13µM, Pf growth 48h 8.3µM
O=C(CCN1CCN(CCO)CC1)N1c2ccccc2Sc2ccc(C(F)(F)F)cc21	Pf growth 96h inconclusive, AmpC detergent inconclusive, Pf growth 48h inconclusive
CCCC1(C(=O)O)NC(c2ccc(OC)cc2O)C2C(=O)N(c3ccc(OC)cc3)C(=O)C21 (centres undefined)	Pf growth 96h 15µM (no result: Pf growth 48h)
O=C(CCCn1c(=O)c2sccc2n(Cc2ccc(F)cc2Cl)c1=O)NCc1ccc2c(c1)OCO2	none (no result: Pf growth 96h, SARS PLP yeast, Pf growth 48h, AmpC inh no detg)
CCOc1ccc(OCC)c(NC(=O)CN2CCN(c3cccc(C)c3)CC2)c1	Pf growth 48h 13.1µM
CN1CCN(C(=O)c2ccc3c(c2)N(Cc2ccc(Cl)cc2)C(=O)c2ccccc2S3=O)CC1 (centres undefined)	AmpC detergent inconclusive, Pf growth 48h 10µM
CN(C)C1(CNC(=O)c2ccc(NS(=O)(=O)c3ccc(Cl)c(Cl)c3)cc2)CCCCC1	Pf growth 96h 13.1µM, Pf growth 48h 11.7µM
COCCN(C(=O)COc1ccc(Cl)cc1)c1nnc(-c2cccnc2)s1	none
O=C(NC1CCC(NC(=O)C(F)(F)C(F)F)CC1)C(F)(F)C(F)F (centres undefined)	Pf growth 96h 13.1µM (no result: Pf growth 48h)
CCCCCCn1c(N)c(C(=O)NCCN2CCOCC2)c2nc3ccccc3nc21	Pf growth 96h inconclusive, AmpC detergent inconclusive, Sm TGR block inconclusive, Pf growth 48h 9.28µM
O=C(Cn1c(=O)cnc2ccccc21)Nc1cccc(S(=O)(=O)N2CCCCC2)c1	Pf growth 96h inconclusive, AmpC detergent inconclusive, Pf growth 48h inconclusive
O=C(Nc1nc(-c2ccc(Br)cc2)ns1)c1ccc(F)cc1	none (no result: Pf growth 96h, SARS PLP yeast, Pf growth 48h, AmpC inh no detg)
Cc1[nH]c2ccccc2c1C(=O)CN1CC(C)OC(C)C1 (centres undefined)	Sm TGR block 32µM
COC(=O)c1c(NC(=O)CSc2nnc(Cn3nnc4ccccc43)n2C)sc(C)c1C	Pf growth 96h 7.38µM, AmpC detergent inconclusive, Sm TGR block inconclusive
COc1ccc(Cn2c(C(=O)O)c(CNCC(C)c3ccccc3)c3ccc(OC)cc32)cc1 (centres undefined)	none (no result: Pf growth 96h, SARS PLP yeast, Pf growth 48h, AmpC inh no detg)
CC(C)(C)c1ccc(C(=O)NCC(=O)OCc2ccc([N+](=O)[O-])cc2)cc1	Pf growth 96h 0.52µM
C/C(=C(/CCOC(=O)C(C)C)SS/C(CCOC(=O)C(C)C)=C(\C)N(C=O)Cc1cnc(C)nc1N)N(C=O)Cc1cnc(C)nc1N	Pf growth 96h inconclusive (no result: AmpC detergent, SARS PLP yeast, Sm TGR block, AmpC inh no detg)
CCOc1ccc(NS(=O)(=O)c2cccc(C(=O)NCC3(N(C)C)CCCCC3)c2)cc1	Pf growth 96h inconclusive, Pf growth 48h inconclusive
Cc1[nH]n(-c2ccccc2)c(=O)c1-c1ccc(Cl)cc1	Pf growth 96h 2.1µM (no result: Pf growth 48h)
COc1ccc(NC(=S)NC(NC(=O)CF)C(Cl)(Cl)Cl)c([N+](=O)[O-])c1 (centres undefined)	Pf growth 96h inconclusive, AmpC detergent inconclusive, Sm TGR block 39.8µM
Nc1c(C(=O)Nc2ccccc2)c2nc3ccccc3nc2n1CCCN1CCOCC1	Pf growth 96h inconclusive, Pf growth 48h inconclusive
CC(C)C(C(=O)O)N1C(=O)/C(=C/C=C/c2ccco2)SC1=S (centres undefined)	Pf growth 96h inconclusive, AmpC detergent inconclusive, Sm TGR block 11µM
COc1ccc(N2CCCn3c2nc2c3c(=O)n(Cc3ccccc3F)c(=O)n2C)c(OC)c1	AmpC detergent inconclusive (no result: Pf growth 48h)
Cc1cc(Cl)ccc1NC(=O)COC(=O)CCNS(=O)(=O)c1ccccc1	none
COc1ccc(-n2c(SCC(=O)Nc3cc(C)on3)nc3c([nH]c4ccccc43)c2=O)cc1OC	Pf growth 96h 6.6µM, AmpC detergent inconclusive, Pf growth 48h 10µM
O=C(Nc1nnc(-c2ccccc2)o1)NC1CCCCC1	Pf growth 96h 3.7µM, Pf growth 48h 12µM
O=C1/C(=C/C=C/c2ccco2)SC(=S)N1c1ccc(O)cc1	Sm TGR block 4.5µM, AmpC inh no detg 16µM
NC(=O)C1CCN(c2nc(-c3ccccc3F)cs2)CC1	Pf growth 96h inconclusive, Pf growth 48h inconclusive
COC(=O)c1ccc(-c2noc(CN(C)CCC3CCCCO3)n2)cc1 (centres undefined)	Pf growth 96h inconclusive, AmpC detergent inconclusive, Sm TGR block 0.1µM
COCCn1c(SCC(=O)NCCc2ccccc2)nnc1-c1ccco1	AmpC detergent inconclusive, Sm TGR block inconclusive
Cc1ccc2cc(/C=C/C(=O)c3ccco3)c(Cl)nc2c1	Sm TGR block 8.9µM, Pf growth 48h inconclusive
CN(C)c1ccc(NC(=S)NC(=O)/C=C/c2ccco2)cc1	Pf growth 96h inconclusive
CCOC(=O)c1csc(NC(=O)CN2CCCCC2)n1	none
C/C(=N/NC(=O)c1ccc(C)nc1)c1ccc2c(c1)CCCC2	none
Cc1cc(C)c(S(=O)(=O)/N=C2/C=C(SCC(=O)O)C(=O)c3ccccc32)cc1C	Sm TGR block 3.55µM, Pf growth 48h 11.7µM, AmpC inh no detg 15.8µM
Cc1[nH]c2ccccc2c1/C=N/Nc1ccccn1	Pf growth 96h 10µM
COCCCn1c(=S)[nH]c2ncccc2c1=O	Pf growth 96h inconclusive
Cc1cc(Cl)c(S(=O)(=O)Nc2ccon2)cc1OCC(=O)NC1CCCCC1	Pf growth 48h inconclusive, AmpC inh no detg 0.22µM
